{"source": "paper PMC5700166", "data": [{"biological_target": "GST-Hu-p50 (Homo sapiens, UniProt P19838 7-356)", "sequence (P19838 7-356)": "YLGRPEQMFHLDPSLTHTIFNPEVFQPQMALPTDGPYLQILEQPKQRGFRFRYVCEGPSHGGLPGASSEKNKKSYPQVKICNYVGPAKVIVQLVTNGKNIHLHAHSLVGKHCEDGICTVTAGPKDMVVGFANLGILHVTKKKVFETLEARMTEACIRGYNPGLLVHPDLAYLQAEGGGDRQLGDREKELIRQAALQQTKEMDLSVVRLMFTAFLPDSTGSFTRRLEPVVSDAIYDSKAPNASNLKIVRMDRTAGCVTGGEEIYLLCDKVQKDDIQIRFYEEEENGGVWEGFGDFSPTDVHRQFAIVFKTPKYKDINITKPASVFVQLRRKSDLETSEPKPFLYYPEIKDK", "assay": "protein-binding microarray (PBM); PBM: ~300 nM protein, 6 mM HEPES pH 7.8, 80 mM KCl, 0.5 mM EDTA, 0.5 mM EGTA, 6% glycerol, 35 ng/ul poly-dIdC, 1% milk, 1 h, room temperature; Ap Aiptasia and Nv Nematostella (sea anemones) / Co Capsaspora / Aq Amphimedon (sponge) / Dm Drosophila / Hu human; RHD is the Rel homology domain; high values mean tight binding", "conditions": "dsDNA, one strand shown", "units": {"binding signal": "z-score"}, "values": [{"sequence": "CCGATTAACATCAGGAACACCCCTGATGTTAATCGGGTCTTGATTCGCTTGACGCTGCTG", "binding signal": 2.26}, {"sequence": "CCGATTAACATCACCGGAAATCCTGATGTTAATCGGGTCTTGATTCGCTTGACGCTGCTG", "binding signal": 1.78}, {"sequence": "CCGATTAACATCACCCTTGGGAATGATGTTAATCGGGTCTTGATTCGCTTGACGCTGCTG", "binding signal": 1.55}, {"sequence": "CCGATTAACATCAAAATTTTCCTTGATGTTAATCGGGTCTTGATTCGCTTGACGCTGCTG", "binding signal": 1.03}, {"sequence": "CCGATTAACATCAAAATTCCCTCTGATGTTAATCGGGTCTTGATTCGCTTGACGCTGCTG", "binding signal": 5.19}, {"sequence": "CCGATTAACATCAGAGTTTTCCCTGATGTTAATCGGGTCTTGATTCGCTTGACGCTGCTG", "binding signal": 3.99}, {"sequence": "CCGATTAACATCAGGAAGGCCCCTGATGTTAATCGGGTCTTGATTCGCTTGACGCTGCTG", "binding signal": 2.59}, {"sequence": "CCGATTAACATCACCTTTAGGAGTGATGTTAATCGGGTCTTGATTCGCTTGACGCTGCTG", "binding signal": 1.11}, {"sequence": "CCGATTAACATCAAATTTTTCCCTGATGTTAATCGGGTCTTGATTCGCTTGACGCTGCTG", "binding signal": 4.48}, {"sequence": "CCGATTAACATCAATTTAGACGGTGATGTTAATCGGGTCTTGATTCGCTTGACGCTGCTG", "binding signal": 1.58}, {"sequence": "CCGATTAACATCAGGGGATTAAATGATGTTAATCGGGTCTTGATTCGCTTGACGCTGCTG", "binding signal": 4.87}, {"sequence": "CCGATTAACATCACGATTTTCCCTGATGTTAATCGGGTCTTGATTCGCTTGACGCTGCTG", "binding signal": 3.78}, {"sequence": "CCGATTAACATCAAATTCTCCCCTGATGTTAATCGGGTCTTGATTCGCTTGACGCTGCTG", "binding signal": 5.07}, {"sequence": "CCGATTAACATCACGGCAACCCCTGATGTTAATCGGGTCTTGATTCGCTTGACGCTGCTG", "binding signal": 1.19}, {"sequence": "CCGATTAACATCAGGAAAGTCCATGATGTTAATCGGGTCTTGATTCGCTTGACGCTGCTG", "binding signal": 1.14}, {"sequence": "CCGATTAACATCACATCTTCCCCTGATGTTAATCGGGTCTTGATTCGCTTGACGCTGCTG", "binding signal": 4.51}, {"sequence": "CCGATTAACATCAATTTATCCCCTGATGTTAATCGGGTCTTGATTCGCTTGACGCTGCTG", "binding signal": 4.37}, {"sequence": "CCGATTAACATCACCGTTTAAGCTGATGTTAATCGGGTCTTGATTCGCTTGACGCTGCTG", "binding signal": 1.15}, {"sequence": "CCGATTAACATCACATTTCCCCATGATGTTAATCGGGTCTTGATTCGCTTGACGCTGCTG", "binding signal": 5.25}, {"sequence": "CCGATTAACATCAAAGTTTTCCCTGATGTTAATCGGGTCTTGATTCGCTTGACGCTGCTG", "binding signal": 4.49}, {"sequence": "CCGATTAACATCAATAAAGTCCCTGATGTTAATCGGGTCTTGATTCGCTTGACGCTGCTG", "binding signal": 5.23}, {"sequence": "CCGATTAACATCAATTTTTGCCCTGATGTTAATCGGGTCTTGATTCGCTTGACGCTGCTG", "binding signal": 1.07}, {"sequence": "CCGATTAACATCAGGGGATACCCTGATGTTAATCGGGTCTTGATTCGCTTGACGCTGCTG", "binding signal": 5.1}, {"sequence": "CCGATTAACATCAAAAATTCCATTGATGTTAATCGGGTCTTGATTCGCTTGACGCTGCTG", "binding signal": 1.07}, {"sequence": "CCGATTAACATCAATAAATTCCCTGATGTTAATCGGGTCTTGATTCGCTTGACGCTGCTG", "binding signal": 5.11}, {"sequence": "CCGATTAACATCAATTAGGTGGGTGATGTTAATCGGGTCTTGATTCGCTTGACGCTGCTG", "binding signal": 1.64}, {"sequence": "CCGATTAACATCAGGGCAAACCCTGATGTTAATCGGGTCTTGATTCGCTTGACGCTGCTG", "binding signal": 1.57}, {"sequence": "CCGATTAACATCACGTTTTTCCCTGATGTTAATCGGGTCTTGATTCGCTTGACGCTGCTG", "binding signal": 3.49}, {"sequence": "CCGATTAACATCAACGGTGGAAATGATGTTAATCGGGTCTTGATTCGCTTGACGCTGCTG", "binding signal": 1.15}, {"sequence": "CCGATTAACATCAGGAAATTTCATGATGTTAATCGGGTCTTGATTCGCTTGACGCTGCTG", "binding signal": 1.06}, {"sequence": "CCGATTAACATCACGAAATTCCCTGATGTTAATCGGGTCTTGATTCGCTTGACGCTGCTG", "binding signal": 5.1}, {"sequence": "CCGATTAACATCACGGACACCCCTGATGTTAATCGGGTCTTGATTCGCTTGACGCTGCTG", "binding signal": 1.06}, {"sequence": "CCGATTAACATCAGGGAGAGCCCTGATGTTAATCGGGTCTTGATTCGCTTGACGCTGCTG", "binding signal": 2.37}, {"sequence": "CCGATTAACATCAGTAGTGGGGCTGATGTTAATCGGGTCTTGATTCGCTTGACGCTGCTG", "binding signal": 1.09}, {"sequence": "CCGATTAACATCAGGGGATAATATGATGTTAATCGGGTCTTGATTCGCTTGACGCTGCTG", "binding signal": 4.49}, {"sequence": "CCGATTAACATCAAAGATTTCCCTGATGTTAATCGGGTCTTGATTCGCTTGACGCTGCTG", "binding signal": 4.86}, {"sequence": "CCGATTAACATCACCCATTCCCCTGATGTTAATCGGGTCTTGATTCGCTTGACGCTGCTG", "binding signal": 5.05}, {"sequence": "CCGATTAACATCACAAAAAATTTTGATGTTAATCGGGTCTTGATTCGCTTGACGCTGCTG", "binding signal": 1.65}, {"sequence": "CCGATTAACATCAAAAATTTCCTTGATGTTAATCGGGTCTTGATTCGCTTGACGCTGCTG", "binding signal": 1.32}]}]}
